Source: PubChem
M1 ag: human M1 muscarinic receptor agonism | P11229 | CHO-K1 hM1, Fluo-8 calcium fluorescence, agonist mode; 0% DMSO, 100% acetylcholine EC100 | activation, % at 3 µM | hit rate 0.33% among 360,000;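 active means activation above the run's mean compound activation plus 3 SD, cut at about 16% in these data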;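 further: peak over basal fluorescence ratio within a 140 s kinetic read after compound addition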
Target sequence (P11229 whole entry, looked up): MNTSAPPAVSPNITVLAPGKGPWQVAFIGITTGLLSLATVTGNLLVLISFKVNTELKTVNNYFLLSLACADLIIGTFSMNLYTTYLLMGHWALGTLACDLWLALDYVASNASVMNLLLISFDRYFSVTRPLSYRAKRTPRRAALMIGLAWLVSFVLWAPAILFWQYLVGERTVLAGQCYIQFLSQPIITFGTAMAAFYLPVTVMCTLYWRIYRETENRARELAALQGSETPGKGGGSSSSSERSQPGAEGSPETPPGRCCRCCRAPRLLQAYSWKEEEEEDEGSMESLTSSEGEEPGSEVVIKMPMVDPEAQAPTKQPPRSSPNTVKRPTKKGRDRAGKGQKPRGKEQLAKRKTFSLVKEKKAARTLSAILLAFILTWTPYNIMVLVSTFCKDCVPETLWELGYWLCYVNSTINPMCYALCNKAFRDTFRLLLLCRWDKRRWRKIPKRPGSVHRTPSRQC
CHO-K1 Ca ag: nonselective activator or artifact in parental CHO-K1 cells. Fluo-8 calcium fluorescence; scaled to maximal ATP response, vehicle zero. activation, % at 3 µM. hit rate 0.48% among 360,000; in the data active means activation above about 15%;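 further: untransfected CHO-K1 host cells lacking M1 receptor as counterscreen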
CHRM1 PAM: positive allosteric modulators of human M1 muscarinic receptor. P11229. CHO-K1 hM1, Fluo-8 calcium fluorescence, ACh EC20; 0% = ACh EC20, 100% = maximal ACh. activation, % at 3 µM. hit rate 0.088% among 360,000. AID 588819; in the data active means activation above about 19%, passing the limit was not always enough
M1 PAM parental: counter-screen for M1 PAMs: effect in parental CHO-K1 cells; hit rate 0.02% among 360,000; activation, % at 3 µM; ATP EC20, Fluo-8 calcium fluorescence; 0% at ATP EC20, 100% at ATP max; AID 602247;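 active means activation above the run cutoff, the mean activation of all test compounds plus 3 SD, cut at about 40% in these data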;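 further: peak over basal fluorescence ratio in a 140 s read after ATP addition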
CHO-K1 Ca antag: counter-screen for M1 antagonists: effect in parental CHO-K1 cells. ATP-induced calcium, Fluo-8 fluorescence. inhibition, % at 3 µM. hit rate 0.6% among 360,000. AID 602250;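 active means inhibition above a per-plate cutoff, the plate's mean sample inhibition plus 3 SD, cut at about 24% in these data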;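 further: 0% = DMSO plus EC80 ATP and 100% = DMSO alone without ATP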
CHRM1 antagonist: human CHRM1 antagonism; P11229; CHO-K1 hM1, Fluo-8 calcium fluorescence, ACh EC80 antagonist; inhibition, % at 3 µM; hit rate 1.3% among 360,000;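 active means percent inhibition above its own plate's cutoff, namely the mean of that plate's compound wells plus 3 SD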;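 further: peak over basal fluorescence ratio during 140 s after agonist addition; 0% = ACh EC80 plus DMSO and 100% = DMSO alone without agonist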
The depositor's hits bear a star; ! = not confirmed by another sample. Most compounds without a hit are left out; they make up all but 2.4% or so of the library.

SMILES	M1 ag	CHO-K1 Ca ag	CHRM1 PAM	M1 PAM parental	CHO-K1 Ca antag	CHRM1 antagonist
O=C(O)c1ccc(CNC(=O)C2CCN(S(=O)(=O)c3ccc4c(c3)OCCO4)CC2)cc1	0	0	8	-4	18	-6
Cc1cccc(Nc2nc3c(c(=O)n(C)c(=O)n3C)n2CC(O)CO)c1 (stereo not given)	0	0	-6	-7	25*	9
CC(=O)Nc1ccc(CN2C(=O)C(C)(C)ON=C2c2ccc(C(F)(F)F)cc2)cc1	0	0	8	-10	37*	0
NC(N)=NN=C(c1ccc(F)cc1)c1ccc(C(F)(F)F)cc1	6	4	5	11	-6	-7
CCNC(=O)C1(C)CCCN1C(=O)c1ccc(C#N)cc1 (stereo not given)	-1	0	3	19	-17	-4
S=c1nc(-c2cc(Cl)ccc2Cl)[nH][nH]1	6	0	15	-14	26*	1
CCCc1ccc(OCC(=O)Nc2cc(S(=O)(=O)CC)ccc2O)cc1	4	16*	-2	6	-6	8
O=C(NNC(=S)NC(=O)c1ccco1)c1ccc(F)cc1	4	24*	9	20	1	-2
COc1ccc(CC(NC(C)=O)C(=O)NC2CCN(c3ncccc3[N+](=O)[O-])CC2)cc1 (stereo not given)	-4	0	6	10	-10	-3
CCN1CCN(Cc2ccc(NC(=O)c3ccc(C)c(NC(=O)c4c[nH]c5cc(C(F)(F)F)ccc5c4=O)c3)cc2C(F)(F)F)CC1	-1	0	4	-16	26*!	-8
COc1cc(/C=N/NC(=O)c2ccccc2NS(=O)(=O)c2cccs2)ccc1O	1	0	13	11	-12	-27
O=C(O)COC(=O)C1C(c2ccccc2)C(C(=O)O)C1c1ccccc1 (stereo not given)	-3	4	-5	16	-4	3
Cn1nc(CC(=O)NCc2ccc(C(F)(F)F)cc2)c2ccccc2c1=O	5	8	-3	1	4	10
O=C(Nc1ccccc1)Nc1ccc(Br)c(Cl)c1	0	13	-13	3	27*	28
CN1CCC(Oc2ccccc2Sc2ccc(C(F)(F)F)cc2)CC1	-10	1	-24	14	-5	64*
Cc1c(C(=O)NCC2COc3ccccc3O2)oc2ccc(S(=O)(=O)N3CCOCC3)cc12 (stereo not given)	2	5	-7	0	13	35*
O=C(NCc1ccccc1)C(c1ccccc1)N(Cc1cccs1)C(=O)c1cnccn1 (stereo not given)	1	6	-7	11	15	43*
O=C(CSC1=NS(=O)(=O)c2cc(F)ccc2N1)Nc1cccc(F)c1	-1	0	3	3	-10	-3
COc1ccc(OCC(CO)N2CCN(c3ccccc3)CC2)cc1 (stereo not given)	-6	1	4	9	-10	-8
CCCc1nc2sc3c(=O)n(N)cnc3c2c2c1CCCC2	-4	0	17	11	-6	-11
CCn1nc(C(=O)Nc2ccccc2N2CCCC2)c2ccccc2c1=O	-5	17*	-2	-5	7	9
CC(Sc1ccc([N+](=O)[O-])cn1)C(=O)Nc1nccs1 (stereo not given)	-6	7	4	23	-10	-5
O=C(NC(c1cccnc1)C(F)(F)F)c1cc(COc2ccc3c(c2)CCCC3)on1 (stereo not given)	2	7	-9	-25	27*	42*
O=C(c1nc2ccc(Cl)cn2c1CN1CCC[C@H]1CO)N1CCc2ccccc2C1	-3	1	17	-6	-2	-24
CC1CCN(C(=O)c2ccc(CNS(=O)(=O)c3ccc(C(C)(C)C)cc3)cc2)CC1	-7	1	-19	-9	-6	20
SMILES	M1 ag	CHO-K1 Ca ag	CHRM1 PAM	M1 PAM parental	CHO-K1 Ca antag	CHRM1 antagonist
CC(C)Oc1ccc(Cn2c(-c3ccco3)n[nH]c2=S)cc1	-4	2	-22	18	-6	29*
COc1ccc(C2NC(=O)NC(C)=C2C(=O)OC2CCCCC2)cc1OC (stereo not given)	1	0	4	8	9	-10
COc1cccc(CNc2nc(NCC3CC3)nc3ccsc23)c1OC	-4	4	-27	-13	5	35
CCN(CC)C1=CC2=CC(=C(C#N)C#N)CCC2CC1 (stereo not given)	230*	99*	-32	-14	67*	63*
CN1CCN(c2nc(-c3cccs3)cc(C(F)(F)F)n2)CC1	-4	2	-21	20	-10	71*
OC(C#CCN1CCCCC1)(c1ccccc1)c1ccccc1	-8	2	-26	18	-9	100*
CC1(C(=O)O)CCCN1C(=O)c1cccc(F)c1 (stereo not given)	1	-1	14	-21	11	-22
CCN1CCC(CN2CCNC2=S)CC1	-9	0	2	16	-6	-4
CCCCC(CC)C(=O)NCc1ccc(F)cc1 (stereo not given)	-8	7	6	17	4	-9
O=C(O)CC(NS(=O)(=O)Cc1ccccc1)c1cccc([N+](=O)[O-])c1 (stereo not given)	-2	1	8	8	-12	-8
CN(CC(=O)Nc1ccc(Cl)cc1)C(=O)COc1ncnc2ccccc12	-5	0	-4	-21	-5	3
CSc1nc(C)c(C(=O)C[n+]2ccccc2C)cc1C#N	-6	0	-19	11	-14	40*
COc1cc(C(O)c2nc(-c3ccncc3)cs2)ccc1F (stereo not given)	2	8	-4	5	-4	1
CCOc1cc(C(=O)NC(CC(=O)O)c2ccc(OC3CCCC3)cc2)cc(OCC)c1OCC (stereo not given)	-5	3	10	2	32*	-16
OC(c1ccccc1)(c1nc(-c2ccc(F)c(Cl)c2)cs1)C(F)(F)F (stereo not given)	-6	0	-18	-6	-3	27
C/C(=N\NC(=O)CSc1nc(C)cc(C)n1)c1cccc([N+](=O)[O-])c1	-8	0	9	41*	-13	-12
Cn1nnnc1SCC(=O)c1ccc(Br)s1	-5	0	-3	-8	-4	20
O=C(Nc1ccc(Cl)c(Cl)c1)Nc1ccccc1O	2	13	-7	-9	25*	19
